Test [1] deals with Norway rat Vesicular Monoamine Transporter (VMAT2), neurotransmitter transporter, Slc18a2 (gene 25549) (UniProt Q01827). The test is described as follows: NVS_TR_rVMAT2: NovaScreen (NVS) Transporter Assay for Norway rat Vesicular Monoamine Transporter (VMAT2), neurotransmitter transporter (AID 2283376).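 Further: actives lower the bound radioligand signal below the DMSO level.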 Put shortly:
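Filter-based scintillation counting of radioligand bound to rat forebrain-derived VMAT2 protein, cell-free, 1 h post-dose. Signal loss relative to DMSO control scored; single-concentration duplicate screen (25 uM) followed by concentration-response testing of actives.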

A short description of test [2]: TOX21_p53_BLA_p2_viability: Viability Assessment in the Tox21 HCT-116 p53 Agonism Beta-lactamase Assay, Phase 2 (AID 2283591).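 Further: compound exposure lasted 16 h at 37 °C; actives lower the ATP signal meaning cytotoxicity.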 Summed up:
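HCT116 p53-bla cells, 4000/well, dosed after 5 h plating (217-fold dilution of DMSO stocks) and incubated 16 h at 37C. Viability taken as cellular ATP by CellTiter-Glo luminescence after 30 min RT; signal loss marks cytotoxicity.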

The target in test [3] is Cellular tumor antigen p53 (Homo sapiens) (UniProt P04637). The test is described as follows: TOX21_p53_BLA_p2_ratio: Tox21 HCT-116 p53 Agonism Beta-lactamase Assay, Ratio, Phase 2 (AID 2283592). Summed up:
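Cleaved-to-uncleaved substrate ratio (460 vs 530 nm) measured in HCT116 cells with an inducible beta-lactamase reporter linked to p53 activity. Compounds incubated 16 h at 37C before 2 h room-temperature CCF4-AM loading.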

Test [4] is described as follows: TOX21_p53_BLA_p3_viability: Viability Assessment in the Tox21 HCT-116 p53 Agonism Beta-lactamase Assay, Phase 3 (AID 2283593).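 Further: cells exposed to compound for 16 h before reading.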 Put shortly: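 HCT116 cells, 4000/well, dosed 5 h after plating by pin transfer (217-fold dilution from DMSO stock) and incubated 16 h at 37C, 5% CO2. Viability read as ATP luminescence with CellTiter-Glo after 30 min at room temperature.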

The target in test [5] is Cellular tumor antigen p53 (Homo sapiens) (UniProt P04637). The test is described as follows: TOX21_p53_BLA_p3_ratio: Tox21 HCT-116 p53 Agonism Beta-lactamase Assay, Ratio, Phase 3 (AID 2283596). Summed up: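 Cells were seeded at 4000/well, rested 5 h at 37C, then dosed with DMSO compound solutions (217-fold dilution) for 16 h. CCF4-AM substrate was loaded for 2 h at room temperature, and the 460/530 nm emission ratio was fitted for gain of signal versus DMSO.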
Cellular tumor antigen p53 (Homo sapiens), sequence (P04637 whole entry, looked up): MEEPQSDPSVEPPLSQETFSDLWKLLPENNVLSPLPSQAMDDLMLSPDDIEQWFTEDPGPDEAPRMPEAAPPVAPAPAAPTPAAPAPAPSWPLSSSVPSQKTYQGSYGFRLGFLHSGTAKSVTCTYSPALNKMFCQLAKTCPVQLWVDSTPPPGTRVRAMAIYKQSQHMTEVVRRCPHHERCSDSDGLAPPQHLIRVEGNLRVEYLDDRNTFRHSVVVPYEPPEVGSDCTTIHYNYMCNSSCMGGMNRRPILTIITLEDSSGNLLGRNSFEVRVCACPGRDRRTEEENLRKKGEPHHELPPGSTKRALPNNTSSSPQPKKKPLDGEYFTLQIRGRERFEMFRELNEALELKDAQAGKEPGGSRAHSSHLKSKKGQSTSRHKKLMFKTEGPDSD

A short description of test [6]: TOX21_p53_BLA_p4_viability: Viability Assessment in the Tox21 HCT-116 p53 Agonism Beta-lactamase Assay, Phase 4 (AID 2283597).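 Further: hits lower the luminescence signal meaning cytotoxicity.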 Summed up:
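Viability is taken as cellular ATP: after 16 h compound exposure of HCT116 cells and a 2 h room-temperature CCF4-AM substrate step, CellTiter-Glo reagent is added and luminescence is measured 30 min later.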

Test [7] addresses Cellular tumor antigen p53 (Homo sapiens) (UniProt P04637). The test is described as follows: TOX21_p53_BLA_p5_ratio: Tox21 HCT-116 p53 Agonism Beta-lactamase Assay, Ratio, Phase 5 (AID 2283599). Put shortly: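 HCT-116 p53-bla cells (4000/well) plated 5 h, dosed with compound (217-fold DMSO dilution) for 16 h at 37 C; CCF4-AM substrate 2 h at room temperature. Activity is the 460/530 nm emission ratio (405 nm excitation), fitted in gain-of-signal direction versus DMSO.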

The nature of test [8]: TOX21_p53_BLA_p5_viability: Viability Assessment in the Tox21 HCT-116 p53 Agonism Beta-lactamase Assay, Phase 5 (AID 2283600). Put shortly: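 Viability is taken from cellular ATP content, measured by luciferase luminescence in the same wells after the beta-lactamase ratio read. Cells are seeded at 4000 per well and exposed to DMSO-dissolved compounds, diluted 217-fold, for 16 h.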

The target in test [9] is Cellular tumor antigen p53 (Homo sapiens) (UniProt P04637). The test is described as follows: TOX21_p53_BLA_p4_ratio: Tox21 HCT-116 p53 Agonism Beta-lactamase Assay, Ratio, Phase 4 (AID 2283601). Put shortly: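 HCT-116 p53 beta-lactamase reporter cells (4000/well) preincubated 5 h, then compound (217-fold dilution of DMSO stock) for 16 h at 37C. CCF4-AM substrate added 2 h at room temperature; 460/530 nm emission ratio fitted upward versus DMSO.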

The target in test [10] is mouse Estrogen Receptor alpha (Era), Esr1 (gene 13982) (UniProt P19785). The test is described as follows: NVS_NR_mERa: NovaScreen (NVS) Nuclear Receptor Binding Assay for mouse Estrogen Receptor alpha (Era) (AID 2283378).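 Further: hit means loss of bound radioligand signal relative to DMSO.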 Summed up:
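Test chemicals competed against a specific radioligand for binding to cell-free mouse Era. Duplicate wells at 25 uM were read 18 hours later by filter-based radiodetection, with loss of signal against DMSO scored as activity.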

Where “and” joins values, the source holds several entries; their conditions need not be identical. Equal values may be shown once. Results filed as inconclusive are left out. Some structures have more than one record in an assay (separate samples or runs), and their calls can disagree. Calls of active or inactive are those of the source. How the source made its calls: active means hit-call score of the fitted dose curve at least 0.9, where 1 is the maximum; inconclusive means response in the unintended direction; inactive means score below 0.9.

Norway rat Vesicular Monoamine Transporter (VMAT2), neurotransmitter transporter, Slc18a2 (gene 25549), sequence (Q01827 whole entry, looked up): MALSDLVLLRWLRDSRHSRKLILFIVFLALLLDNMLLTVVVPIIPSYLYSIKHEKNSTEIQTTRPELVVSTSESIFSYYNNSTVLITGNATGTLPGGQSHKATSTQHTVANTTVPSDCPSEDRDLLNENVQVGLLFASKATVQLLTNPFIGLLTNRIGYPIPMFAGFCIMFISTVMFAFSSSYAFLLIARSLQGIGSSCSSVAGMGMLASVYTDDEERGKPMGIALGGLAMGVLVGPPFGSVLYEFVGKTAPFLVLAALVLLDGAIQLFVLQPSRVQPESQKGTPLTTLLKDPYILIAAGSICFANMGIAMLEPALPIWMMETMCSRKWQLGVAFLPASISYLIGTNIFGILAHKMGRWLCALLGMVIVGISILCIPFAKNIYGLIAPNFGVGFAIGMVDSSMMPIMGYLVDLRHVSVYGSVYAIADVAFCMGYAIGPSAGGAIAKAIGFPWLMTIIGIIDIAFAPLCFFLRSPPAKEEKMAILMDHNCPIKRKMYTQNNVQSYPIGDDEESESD
mouse Estrogen Receptor alpha (Era), Esr1 (gene 13982), sequence (P19785 whole entry, looked up): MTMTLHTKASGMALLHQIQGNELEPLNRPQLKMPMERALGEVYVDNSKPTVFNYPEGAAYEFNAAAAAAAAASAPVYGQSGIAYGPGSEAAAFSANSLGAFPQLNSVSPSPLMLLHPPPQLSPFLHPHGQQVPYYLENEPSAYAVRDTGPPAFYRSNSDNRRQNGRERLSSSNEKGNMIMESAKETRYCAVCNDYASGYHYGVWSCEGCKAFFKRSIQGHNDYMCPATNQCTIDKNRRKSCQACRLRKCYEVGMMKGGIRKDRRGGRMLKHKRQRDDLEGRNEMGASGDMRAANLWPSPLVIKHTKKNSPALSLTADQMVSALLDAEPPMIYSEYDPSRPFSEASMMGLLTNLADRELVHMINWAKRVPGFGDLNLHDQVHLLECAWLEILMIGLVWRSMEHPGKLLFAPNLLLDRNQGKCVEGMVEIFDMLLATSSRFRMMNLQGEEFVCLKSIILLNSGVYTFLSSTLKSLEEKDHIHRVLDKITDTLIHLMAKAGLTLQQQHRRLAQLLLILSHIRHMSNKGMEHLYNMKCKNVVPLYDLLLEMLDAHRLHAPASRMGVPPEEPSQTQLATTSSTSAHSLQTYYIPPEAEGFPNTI

Regarding `CC(C)CCCCCCOC(=O)c1ccc(C(=O)OCCCCCCC(C)C)c(C(=O)OCCCCCCC(C)C)c1`, in test [1], the molecule was called inactive.
With `CCCCCCCCCCCCCC[P+](CCCCCC)(CCCCCC)CCCCCC`, the concentration at half-maximal activity (AC50) in [2] is 33.6 µM (active) and 20.1 µM (active); in [3], 59.6 µM (active) and 51.8 µM (active); in test [4], 46.3 µM (active) and 28.9 µM (active); in test [5], 67.4 µM (active) and 50.1 µM (active) and 7.15 µM (active); in test [6], 34.3 µM (active) and 20.3 µM (active); in [7] it was 59.5 µM (active) and 58.6 µM (active). In addition, the concentration at half-maximal activity (AC50) in test [8] is 32.3 µM (active) and 26.6 µM (active). The molecule was called inactive in test [2], in test [3], in test [6] and in test [7].
As to `C=C(C)C(=O)OCCOCCOCCOC(=O)C(=C)C`, the molecule was classed as inactive in test [1].
`COc1cccc(O)c1`: in test [1], the molecule was called inactive.
On to `Oc1cc[c]([Hg][Cl])cc1`, for which the half-maximal activity concentration (AC50) in test [2] was 20.9 µM (active) and 10.7 µM (active); in test [3] it was 13.9 µM (active); in [4] it was 41.6 µM (active) and 18.9 µM (active); in test [5] it was 30.1 µM (active) and 35.2 µM (active); in [6] it was 20.4 µM (active) and 9.85 µM (active); in test [7] it was 39.2 µM (active) and 17.4 µM (active). Moreover, the AC50 in test [8] is 25.3 µM (active) and 10.5 µM (active); in test [9], 41 µM (active) and 19.2 µM (active). Besides, in test [3], the result was inactive.
In the case of `BrCCCCCCBr`, the result in test [2], in test [3], in test [4] and in test [5] was inactive.
In the case of `c1ccoc1`, the result in [2], in test [3], in test [4], in [5], in [6] and in [7] was inactive. In addition, the outcome in test [8] was inactive.
In the case of `CC[C@H](N)c1ccccc1`, the result in [2], in test [3], in test [4], in test [5], in [6] and in [7] was inactive.
Regarding `C=CC(=O)OCCN(C)C`, the outcome in [2], in test [3], in [4], in [5], in [6] and in [7] was inactive. Moreover, the call in [8] was inactive.
Regarding `N#CC(C#N)=NNc1cccc(Cl)c1`, the molecule was called inactive in test [10] and in test [4]. In addition, the half-maximal activity concentration (AC50) in [2] was 20.8 µM (active); in [3], 2.66 µM (active); in [5] it was 1.24 µM (active); in test [6], 6.28 µM (active); in test [7], 26.7 µM (active); in test [8], 46.1 µM (active).
Consider `O=C(O)c1ccccn1`, for which the molecule was called inactive in test [2], in test [3], in test [4], in [5], in [6] and in test [7]. In [8], the outcome was inactive.
Regarding `[Cl][Dy]([Cl])[Cl]`, in [1], the molecule was classed as inactive.
In the case of `CC(CC(C#N)(c1ccccc1)c1ccccc1)N(C)C` (centres undefined), the result in test [2] was inactive.
Turning to `CC1CCC(C(C)C)C(OC(=O)c2ccccc2N)C1` (centres undefined), the half-maximal activity concentration (AC50) in test [2] was 45.5 µM (active) and 38.5 µM (active); in test [3], 76.3 µM (active); in [4], 23 µM (active); in test [7] it was 42.8 µM (active); in test [8], 31.7 µM (active). The result in test [3], in test [5], in test [8] and in test [9] was inactive.
In the case of `COC(=O)c1cncn1C(C)c1ccccc1` (centres undefined), the outcome in test [2], in test [3], in [4], in test [5], in test [6] and in [7] was inactive.

(Values after PubChem BioAssay (EPA / NIEHS).)
